These results are taken from PubChem BioAssay.

Results filed as inconclusive are left out. Active and inactive are the calls of the source.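 Rule for the calls, unless noted: active = response below a set limit, under 55% cells CD8-positive and vesicle-bound, and CD8 cells' 90th-percentile brightness under 279; inactive = the rest.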

Assay [1] in a line: rapamycin-like changes in RPL19A-GFP expression – cell-based, S. cerevisiae, multiplex flow cytometry, primary screen (AID 1862; in the data active = percent of DMSO control GFP below about 86%;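 note: lower values mimic rapamycin by blocking the RPL19A rise seen in DMSO cells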). The conditions noted are these: S. cerevisiae RPL19A-GFP strain, flow cytometry fluorescence, 3 h; at 10 µM; stronger effect = lower value.
The nature of assay [2]: TOR pathway GLN3 branch reporter MEP2-GFP changes – S. cerevisiae, multiplex flow cytometry, primary screen (AID 1867;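 active = GFP response, as percent of the DMSO control, above the screen-wide mean plus 3 SD, about 139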;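 note: median GFP channel fluorescence of barcode-gated MEP2-GFP cells measured by flow cytometry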). The conditions noted are these: S. cerevisiae MEP2-GFP strain, 3 h, at 10 µM, stronger effect = higher value, 100% means same as DMSO wells.
Assay [3] can be described thus: TOR pathway RTG branch CIT2 reporter changes – S. cerevisiae, GFP fusion, multiplex flow cytometry, primary screen (AID 1870;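 active = percent response above a set limit, the screen-wide mean plus 3 SD, cut at about 130% in these data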;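 note: barcoded CIT2-GFP strain pooled with four other GFP strains with rapamycin as positive control; median GFP fluorescence per well over plate mean of DMSO wells so 100% = DMSO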). The conditions noted are these: S. cerevisiae CIT2-GFP expression, 3 h, at 10 µM, stronger effect = higher value.
Assay [4] in a line: TOR pathway LAP4-GFP level changes – S. cerevisiae, multiplex flow cytometry, primary screen (AID 1873;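 active = GFP signal, as percent of the solvent control, above the screen mean plus 3 SD, about 149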). The following applies: S. cerevisiae LAP4-GFP expression, 3 h, at 10 µM, stronger effect = higher value.
The nature of assay [5]: yeast AGP1-GFP level changes, GLN3 branch – cell-based, multiplex flow cytometry, S. cerevisiae, primary screen (AID 1887;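 active = GFP signal above the screen-wide mean plus 3 SD, that is over about 124.5% of the solvent control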;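 note: AGP1-GFP fusion strain of S. cerevisiae within a five-strain barcoded multiplex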). The conditions noted are these: 3 h, at 10 µM, stronger effect = higher value.
Assay [6] can be described thus: reduced mouse 2C T cell binding to pMHC/ICAM-1 vesicles – MLPCN validation set, flow cytometry, LFA-1/ICAM-1 modulator project, pilot screen (AID 2523).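 For vesicle binding response: mean PE anti-B7-1 fluorescence of CD8+ cells relative to row control; 100% = QL9-loaded vesicles with DMSO vehicle in the same plate row.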 The following applies: 2C mouse CD8+ T cells, at 7 µM, stronger effect = lower value; double positive events: measured here: CD8+/vesicle+ event percentage.
The target of assay [7] is Integrin beta-1 (Homo sapiens) + Integrin alpha-4 (Homo sapiens) (UniProt P13612+P05556). In words: alpha4beta1 integrin LIBS antibody binding reduction – U937 cells, HUTS-21 mAb, flow cytometry, validation set, VLA-4 allosteric modulator project, pilot screen (AID 2674;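 active = inhibition above 50%, about 3 SD of the validation set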;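 note: antibody binding induced by the VLA-4 ligand LDV present at three times its Kd; 0% = LDV ligand with antibody and no compound and 100% = antibody without LDV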). The following applies: HUTS-21 LIBS mAb binding, at 6.7 µM, stronger effect = higher value, binding induced by LDV ligand.

Assay [8] can be described thus: calorie-restriction mimetic ROS inhibitors, yeast – validation compound set, pilot screen (AID 2706;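 active = superoxide response below 65% of plate, a cut near 3 SD across the whole screen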;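 note: yeast exposed to compound for one week at 30 degrees C before staining; 100% = mean of all compound wells on the same plate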). The conditions noted are these: S. cerevisiae aging, superoxide DHE fluorescence; at 10 µM, stronger effect = lower value.
In assay [9] the target is Beta-adrenergic receptor kinase 1 (Homo sapiens) (UniProt P25098). As to the kind of experiment: GRK2 binders displacing RNA aptamer, biochemical, validation, human GRK2, bead flow cytometry (AID 488806;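 active = aptamer binding inhibition above 30%, about 3 SD of noise from non-fluorescent compounds; inactive = inhibition at or below 30%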). The following applies: bead-bound GRK2, FAM-aptamer displacement, at 10 µM, stronger effect = higher value.
Assay [10] addresses AP-2 complex subunit beta (Homo sapiens) (UniProt P63010). As to the kind of experiment: beta-arrestin/AP2 interaction blockers – biochemical, validation set, GST-AP2 beads, flow cytometry, pilot screen (AID 504541;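 active = inhibition above 54%, about 3 SD of non-fluorescent compounds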;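 note: AP2 carries R879A mutation and is captured from E. coli lysate; bead-bound FITC arrestin peptide fluorescence measuring arrestin peptide binding to AP2; 0% = DMSO wells and 100% = excess unlabeled arrestin peptide control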). The following applies: FITC arrestin peptide, at 10 µM, stronger effect = higher value, AP2 beta2 appendage fragment, R879A mutant.
Assay [11] is described as follows: cytosolic pH regulators acting via V-ATPase – S. cerevisiae, pHLuorin, HTS validation (AID 504600; in the data active = response above about 15%;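 note: plate controls were DMSO for no effect and reference compound for full effect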). The following applies: V-ATPase proton transport, at 10 µM, stronger effect = higher value.
For assay [12], the system named is anti-desmoglein-3 scFv antibody binding to human DSG3. In words: blockers of pathogenic pemphigus antibody–desmoglein-3 binding – biochemical, validation compound set, bead-based, flow cytometry, pilot screen (AID 588368;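 active = binding below the plate cutoff, the plate median minus 3 SD, with a reading above zero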;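 note: signal is the median channel fluorescence of bead-bound GFP antibody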). The following applies: Protein G beads, DSG3-Fc, scFv-GFP binding, at 10 µM, stronger effect = lower value.
Assay [13] is described as follows: Nile Red efflux blockade in pump-expressing yeast – validation compound set, multiplex, phenotypic, pilot screen (AID 588506;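 active = efflux inhibition above 0.42, the validation set average plus 4 SD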;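 note: Nile Red retained in cells so higher fluorescence means more efflux inhibition; 0 = negative control wells and 1 = enniatin B 25 µM full block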). The conditions noted are these: S. cerevisiae pump-expressing triplex, Nile Red efflux flow cytometry; at 10 µM; stronger effect = higher value; the pumps come from Candida albicans.
In assay [14] the target is ATP-binding cassette sub-family B member 6 (Homo sapiens) (UniProt Q9NP58). In words: blockers of ABCB6-driven porphyrin uptake – K562-ABCB6 cells, flow cytometry, validation set, pilot screen (AID 588550;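 active = inhibition above the screen-wide mean plus 3 SD, about 51%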;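 note: 0% = DMSO wells and 100% = benzethonium chloride 70 µM positive control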). The conditions noted are these: K562-ABCB6 porphyrin accumulation, 1 h, at 10 µM, stronger effect = higher value.
Assay [15] is described as follows: AML differentiation inducers, ER-HoxA9 marrow cells – cell-based, GFP/MAC1 double positive, flow cytometry, validation set, primary screen (AID 588685;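 active = differentiation response of at least 50%, scaled between solvent and reference control, from cells with both markers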;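 note: compound exposure lasts four days before antibody staining and flow analysis; 0% = DMSO wells and 100% = 5 µM fulvestrant positive control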). The conditions noted are these: stronger effect = higher value, normalized: vehicle 0, fulvestrant 100.

Beta-adrenergic receptor kinase 1 (Homo sapiens), sequence (P25098 whole entry, looked up): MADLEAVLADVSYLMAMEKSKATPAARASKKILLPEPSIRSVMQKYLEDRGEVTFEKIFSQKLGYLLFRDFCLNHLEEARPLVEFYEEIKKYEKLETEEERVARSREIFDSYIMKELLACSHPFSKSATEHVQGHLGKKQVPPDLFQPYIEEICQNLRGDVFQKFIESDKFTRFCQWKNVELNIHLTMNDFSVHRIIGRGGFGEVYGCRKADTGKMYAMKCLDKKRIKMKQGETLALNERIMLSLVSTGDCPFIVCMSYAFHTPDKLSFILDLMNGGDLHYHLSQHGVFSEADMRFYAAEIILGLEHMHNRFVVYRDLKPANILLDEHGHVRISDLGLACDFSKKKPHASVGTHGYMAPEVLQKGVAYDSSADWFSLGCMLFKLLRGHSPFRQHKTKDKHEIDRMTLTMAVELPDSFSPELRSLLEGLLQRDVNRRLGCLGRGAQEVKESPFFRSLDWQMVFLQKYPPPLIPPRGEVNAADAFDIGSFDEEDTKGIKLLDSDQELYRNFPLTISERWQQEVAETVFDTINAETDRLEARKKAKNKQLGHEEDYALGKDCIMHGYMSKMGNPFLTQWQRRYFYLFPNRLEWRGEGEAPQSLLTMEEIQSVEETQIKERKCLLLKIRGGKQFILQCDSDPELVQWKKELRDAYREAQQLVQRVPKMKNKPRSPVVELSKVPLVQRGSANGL
ATP-binding cassette sub-family B member 6 (Homo sapiens), sequence (Q9NP58 whole entry, looked up): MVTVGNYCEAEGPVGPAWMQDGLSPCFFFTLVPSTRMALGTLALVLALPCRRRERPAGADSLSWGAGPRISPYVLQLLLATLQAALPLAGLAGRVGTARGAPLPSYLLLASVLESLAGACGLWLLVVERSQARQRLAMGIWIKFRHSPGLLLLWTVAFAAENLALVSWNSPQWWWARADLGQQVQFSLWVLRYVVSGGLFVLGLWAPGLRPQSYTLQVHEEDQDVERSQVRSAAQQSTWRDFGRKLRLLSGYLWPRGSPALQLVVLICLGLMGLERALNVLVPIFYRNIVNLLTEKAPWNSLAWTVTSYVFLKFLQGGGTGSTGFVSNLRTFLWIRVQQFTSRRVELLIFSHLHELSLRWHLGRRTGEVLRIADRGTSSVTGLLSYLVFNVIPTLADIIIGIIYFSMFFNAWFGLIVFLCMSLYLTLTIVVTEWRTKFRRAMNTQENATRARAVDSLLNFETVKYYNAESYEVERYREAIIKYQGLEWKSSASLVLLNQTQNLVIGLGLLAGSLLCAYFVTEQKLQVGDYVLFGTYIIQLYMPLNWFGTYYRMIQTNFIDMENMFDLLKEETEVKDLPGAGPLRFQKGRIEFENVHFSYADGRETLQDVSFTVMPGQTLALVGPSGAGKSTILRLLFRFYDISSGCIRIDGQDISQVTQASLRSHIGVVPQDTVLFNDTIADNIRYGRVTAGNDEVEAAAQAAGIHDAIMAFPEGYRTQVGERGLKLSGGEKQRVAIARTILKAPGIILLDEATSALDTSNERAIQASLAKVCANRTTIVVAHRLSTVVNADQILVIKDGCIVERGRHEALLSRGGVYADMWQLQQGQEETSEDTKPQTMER
AP-2 complex subunit beta (Homo sapiens), sequence (P63010 whole entry, looked up, the tested form may be a part, one chain of several): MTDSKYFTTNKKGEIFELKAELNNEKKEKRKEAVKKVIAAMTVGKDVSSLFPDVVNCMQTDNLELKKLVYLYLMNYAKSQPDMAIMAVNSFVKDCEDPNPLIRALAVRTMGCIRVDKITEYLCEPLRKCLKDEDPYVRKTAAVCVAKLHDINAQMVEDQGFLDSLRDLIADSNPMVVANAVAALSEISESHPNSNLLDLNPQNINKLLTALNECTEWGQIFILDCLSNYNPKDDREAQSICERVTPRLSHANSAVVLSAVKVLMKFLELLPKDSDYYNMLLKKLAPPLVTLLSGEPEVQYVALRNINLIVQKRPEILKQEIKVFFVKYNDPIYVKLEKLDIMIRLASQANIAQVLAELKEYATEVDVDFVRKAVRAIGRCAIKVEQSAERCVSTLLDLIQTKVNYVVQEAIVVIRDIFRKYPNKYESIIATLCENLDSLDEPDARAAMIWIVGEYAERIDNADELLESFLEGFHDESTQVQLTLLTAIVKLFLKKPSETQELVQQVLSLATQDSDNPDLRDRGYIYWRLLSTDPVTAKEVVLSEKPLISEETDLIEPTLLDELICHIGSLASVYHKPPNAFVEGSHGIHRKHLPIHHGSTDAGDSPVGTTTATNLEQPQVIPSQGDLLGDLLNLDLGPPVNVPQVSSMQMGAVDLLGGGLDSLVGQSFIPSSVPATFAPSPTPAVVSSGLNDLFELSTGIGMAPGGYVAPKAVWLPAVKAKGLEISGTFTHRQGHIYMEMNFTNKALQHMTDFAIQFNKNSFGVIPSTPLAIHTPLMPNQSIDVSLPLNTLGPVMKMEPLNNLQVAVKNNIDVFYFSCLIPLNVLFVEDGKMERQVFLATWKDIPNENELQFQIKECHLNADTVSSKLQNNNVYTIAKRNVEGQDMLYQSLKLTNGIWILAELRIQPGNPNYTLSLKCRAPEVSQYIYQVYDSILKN
Integrin beta-1 (Homo sapiens) + Integrin alpha-4 (Homo sapiens), sequence (P05556 whole entry, looked up): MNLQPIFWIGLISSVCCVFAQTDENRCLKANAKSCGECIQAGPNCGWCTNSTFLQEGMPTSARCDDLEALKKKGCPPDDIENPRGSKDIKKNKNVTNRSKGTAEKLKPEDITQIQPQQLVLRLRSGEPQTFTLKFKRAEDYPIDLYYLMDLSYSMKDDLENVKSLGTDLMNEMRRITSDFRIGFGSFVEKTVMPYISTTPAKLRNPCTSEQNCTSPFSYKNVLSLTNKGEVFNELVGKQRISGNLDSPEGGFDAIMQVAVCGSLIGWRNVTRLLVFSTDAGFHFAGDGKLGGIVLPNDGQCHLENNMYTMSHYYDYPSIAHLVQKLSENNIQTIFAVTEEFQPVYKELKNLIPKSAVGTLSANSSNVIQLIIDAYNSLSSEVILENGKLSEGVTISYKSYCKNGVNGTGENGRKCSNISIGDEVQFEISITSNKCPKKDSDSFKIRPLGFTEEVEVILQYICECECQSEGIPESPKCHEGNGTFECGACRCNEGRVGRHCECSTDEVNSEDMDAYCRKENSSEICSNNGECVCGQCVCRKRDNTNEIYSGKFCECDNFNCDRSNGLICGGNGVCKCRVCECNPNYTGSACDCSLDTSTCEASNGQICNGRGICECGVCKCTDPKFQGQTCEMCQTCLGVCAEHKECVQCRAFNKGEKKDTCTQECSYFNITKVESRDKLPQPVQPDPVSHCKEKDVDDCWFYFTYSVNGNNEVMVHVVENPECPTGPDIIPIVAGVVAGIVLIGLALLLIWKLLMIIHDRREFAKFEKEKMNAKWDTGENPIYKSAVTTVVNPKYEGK
Integrin beta-1 (Homo sapiens) + Integrin alpha-4 (Homo sapiens), sequence (P13612 whole entry, looked up): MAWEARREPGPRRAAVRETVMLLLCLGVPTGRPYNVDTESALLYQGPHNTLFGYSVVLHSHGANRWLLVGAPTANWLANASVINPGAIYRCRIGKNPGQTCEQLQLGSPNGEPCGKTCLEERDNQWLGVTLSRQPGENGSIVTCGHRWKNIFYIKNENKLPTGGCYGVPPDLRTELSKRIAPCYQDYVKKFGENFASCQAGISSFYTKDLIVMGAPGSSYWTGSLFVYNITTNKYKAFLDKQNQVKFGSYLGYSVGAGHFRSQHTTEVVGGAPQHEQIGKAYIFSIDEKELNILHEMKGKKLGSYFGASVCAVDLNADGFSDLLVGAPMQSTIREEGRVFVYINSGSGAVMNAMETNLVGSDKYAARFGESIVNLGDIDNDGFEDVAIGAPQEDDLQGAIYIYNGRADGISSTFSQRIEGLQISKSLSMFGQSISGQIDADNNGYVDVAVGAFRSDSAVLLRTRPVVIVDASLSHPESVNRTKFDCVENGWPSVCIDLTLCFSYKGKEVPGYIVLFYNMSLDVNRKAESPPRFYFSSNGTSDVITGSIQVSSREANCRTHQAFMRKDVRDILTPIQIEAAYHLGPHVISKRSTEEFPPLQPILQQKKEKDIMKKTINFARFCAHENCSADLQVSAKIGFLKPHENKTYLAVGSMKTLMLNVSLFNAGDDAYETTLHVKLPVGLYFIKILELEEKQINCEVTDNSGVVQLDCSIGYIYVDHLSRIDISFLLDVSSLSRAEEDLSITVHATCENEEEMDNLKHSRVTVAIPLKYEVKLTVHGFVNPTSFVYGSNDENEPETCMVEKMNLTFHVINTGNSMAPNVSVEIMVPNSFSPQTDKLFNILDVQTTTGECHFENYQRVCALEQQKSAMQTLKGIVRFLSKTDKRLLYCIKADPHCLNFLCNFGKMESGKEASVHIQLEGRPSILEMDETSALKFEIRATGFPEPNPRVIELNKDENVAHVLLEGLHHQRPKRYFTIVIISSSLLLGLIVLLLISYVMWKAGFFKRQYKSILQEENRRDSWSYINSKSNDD

Take `CN=C1c2cc3cc(OC)ccc3n2CCN1C`: the percent of DMSO control GFP in [1] was 101% (inactive). Also, the GFP response vs DMSO in [2] is 97.9% (inactive); in assay [4], 93.3% (inactive). Moreover, the percent response of DMSO control in assay [3] is 102% (inactive). For the same compound, the GFP response, % of DMSO in [5] is 99% (inactive). Further, the double positive events in assay [6] is 62%. The vesicle binding response in assay [6] was 177% (inactive). Moreover, the inhibition in assay [7] is 11.9% (inactive); in [10], 14.9% (inactive); in assay [14], 2% (inactive). For the same compound, the superoxide response (% of plate) in assay [8] was 103% (inactive). In [9], the aptamer binding inhibition was 4% (inactive). In addition, the response in [11] was -2.85% (inactive). Also, in [12], the binding (% of control) was 98.8% (inactive). For the same compound, in assay [13], the efflux inhibition (fraction of control) was 0.1 (inactive). Also, the differentiation response in assay [15] was 12.7% (inactive).

For the compound `COc1c(C)cc(C(=O)C2CCCN(Cc3ccc(Oc4ncccn4)cc3)C2)cc1C` (centres undefined), in [1], the percent of DMSO control GFP is 99.5% (inactive). Besides, the GFP response vs DMSO in assay [2] is 107% (inactive); in assay [4], 103% (inactive). For the same compound, the percent response of DMSO control in assay [3] is 112% (inactive). The GFP response, % of DMSO in assay [5] was 103% (inactive). The same compound had a double positive events in [6] of 56.4%. For the same compound, the vesicle binding response in assay [6] was 202% (inactive). Further, the inhibition was -4.9% (inactive) in assay [7], 4.02% (inactive) in assay [10] and 5% (inactive) in [14]. In addition, in assay [8], the superoxide response (% of plate) was 99.2% (inactive). Further, the aptamer binding inhibition in assay [9] was 0% (inactive). The response in assay [11] is 0.79% (inactive). Besides, in assay [12], the binding (% of control) was 101% (inactive). Moreover, the efflux inhibition (fraction of control) in [13] was -0.01 (inactive). In addition, the differentiation response in assay [15] was -30.9% (inactive).

Turning to `COc1cccc(CN2CCN(C(=O)c3ccc(-c4ccccc4)cc3)CC2)c1`, in assay [1], the percent of DMSO control GFP is 99.1% (inactive). The values for the GFP response vs DMSO in [2] and in assay [4] were 103% (inactive) and 113% (inactive), respectively. In assay [3], the percent response of DMSO control is 103% (inactive). Besides, in assay [5], the GFP response, % of DMSO is 98.8% (inactive). The same compound returned a double positive events in [6] of 52.5%. Besides, the vesicle binding response in [6] was 189% (inactive). The inhibition in assay [7] was -6.77% (inactive); in [10], -7.96% (inactive); in assay [14], 7% (inactive). Besides, the superoxide response (% of plate) in assay [8] is 87.9% (inactive). Moreover, in [9], the aptamer binding inhibition is 2% (inactive). Moreover, the response in [11] was 5.01% (inactive). The binding (% of control) in [12] is 99.5% (inactive). Also, the efflux inhibition (fraction of control) in [13] was 0.22 (inactive). In addition, the differentiation response in [15] was 4.64% (inactive).

Regarding `C[C@@H]1C[C@H]2[C@@H]3CCC4=CC(=O)C=C[C@]4(C)[C@@]3(F)[C@@H](O)C[C@]2(C)[C@H]1C(=O)CO`, the percent of DMSO control GFP in [1] is 102% (inactive). In addition, the GFP response vs DMSO in assay [2] is 97.9% (inactive); in assay [4] it was 81.3% (inactive). Also, the percent response of DMSO control in assay [3] is 109% (inactive). In assay [5], the GFP response, % of DMSO is 96.6% (inactive). In assay [6], the double positive events was 54.1%. Besides, the vesicle binding response in assay [6] is 226% (inactive). Moreover, the values for the inhibition in assay [7], in assay [10] and in assay [14] were -12.4% (inactive), -3.18% (inactive) and 6% (inactive), respectively. Moreover, in assay [8], the superoxide response (% of plate) was 107% (inactive). In addition, the aptamer binding inhibition in assay [9] is -2% (inactive). Besides, the response in assay [11] was -6.95% (inactive). The binding (% of control) in assay [12] is 97.8% (inactive). The efflux inhibition (fraction of control) in [13] was -0.12 (inactive). In addition, the differentiation response in assay [15] is -11.5% (inactive).
